Consider five molecules from PubChem BioAssay.

The subject of experiment [1] is Human papillomavirus type 1a protein E7 (residues 44-93). The experiment can be described thus: small molecules binding HPV E7 44-93 – biochemical, small-molecule microarray, residues 44-93, 635 nm fluorescence, primary screen (AID 1108).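 Note: E7 fragment applied at 1 µg/mL in TBST for 1 h at 4 C; score combines spot fluorescence with its signal to noise ratio.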 The note with it: fluorescence 635 nm, higher = more signal.
Experiment [2] is described as follows: hepatitis C replication reporter changes, two-sided – Huh7 cells, luciferase reporter, HCV replication inhibitor project, primary screen (AID 1109).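 Note: huh7 hepatoma cells harbouring a luciferase neomycin HCV replicon reporter; luciferase luminescence as measure of HCV replicon replication; test concentration not given here.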 To be noted: Huh7 HCV replicon luciferase reporter, 48 h; higher = more signal.
For experiment [3], the target named is Left-right determination factor 2 (Homo sapiens) (UniProt O00292). Briefly: small molecules binding LEFTY2 protein – biochemical, small-molecule microarray, 635 nm fluorescence scan, primary screen (AID 1110). The note with it: higher = more signal.
Sequence of Left-right determination factor 2 (Homo sapiens) (O00292 whole entry, looked up): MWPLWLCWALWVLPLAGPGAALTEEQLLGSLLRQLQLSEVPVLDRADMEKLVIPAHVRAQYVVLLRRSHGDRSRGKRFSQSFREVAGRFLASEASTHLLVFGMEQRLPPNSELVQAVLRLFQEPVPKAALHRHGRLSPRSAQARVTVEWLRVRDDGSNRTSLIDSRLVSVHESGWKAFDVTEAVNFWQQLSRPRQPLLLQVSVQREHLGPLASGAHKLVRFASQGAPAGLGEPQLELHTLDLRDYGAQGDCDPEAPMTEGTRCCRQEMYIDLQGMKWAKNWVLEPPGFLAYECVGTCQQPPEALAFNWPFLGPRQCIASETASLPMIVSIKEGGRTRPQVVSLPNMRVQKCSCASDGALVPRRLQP
Experiment [4] addresses Calmodulin-1 (Homo sapiens) (UniProt P0DP23). The experiment can be described thus: small molecules binding calmodulin-1 with EGTA – biochemical, small-molecule microarray, Cy5-labelled CALM1, profiling panel (AID 1111).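 Note: labelled calmodulin applied in Tris saline Tween buffer holding calcium plus EGTA and DTT.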 To be noted: Cy5-CALM1 binding fluorescence, higher = more signal.
For experiment [5] the target is unchanged. Briefly: small molecules binding Ca-loaded calmodulin-1 – biochemical, small-molecule microarray, Cy5-labelled CALM1, plus calcium, artefact control for SMM control-protein annotation, profiling panel (AID 1112).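 Note: score merges spot fluorescence with signal to noise from triplicate slides.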 The note with it: Cy5-CALM1 binding fluorescence, higher = more signal.
Experiment [6] in a line: probe aWnt5a binding to arrayed compounds – biochemical, biotinylated probe, 635/667 nm fluorescence, primary screen (AID 1113).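 Note: score merges 667 nm fluorescence intensity with signal-to-noise per printed feature.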 To be noted: small-molecule microarray, higher = more signal.
A short description of experiment [7]: probe aShh binding to arrayed compounds – biochemical, biotinylated probe, 635/667 nm fluorescence, primary screen (AID 1114).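 Note: probe is biotin-labelled aShh protein from a stem cell growth factor screen; measures binding of labelled protein to compounds printed on the slide; score merges feature fluorescence at 667 nm with signal-to-noise.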 To be noted: small-molecule microarray, higher = more signal.
Experiment [8] is described as follows: probe aNog binding to arrayed compounds – biochemical, biotinylated probe, 635/667 nm fluorescence, primary screen (AID 1115).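 Note: probe is biotinylated aNog protein used at 0.15 µg/mL for 1 h at 4 C; z-score combines 667 nm fluorescence of each spot with its signal to noise.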 To be noted: small-molecule microarray, higher = more signal.
Experiment [9] concerns the target Torsin-1A-interacting protein 1 (Homo sapiens) (UniProt Q5JTV8). The experiment can be described thus: compound microarray binding of lysate hLAP1 – cell lysate, small-molecule microarray, COS7 lysate, 635/667 nm fluorescence, primary screen (AID 1116). The note with it: 635 nm fluorescence, higher = more signal.
The target of experiment [10] is Alpha-bungarotoxin (Bungarus multicinctus) (UniProt P60615). Briefly: compounds binding labelled alpha-BTX control protein – biochemical, small-molecule microarray, Alexa647 label, 635/667 nm fluorescence, artefact control for SMM control protein annotation, profiling panel (AID 1117). To be noted: alpha-BTX-A647 binding fluorescence, higher = more signal.
Sequence of Alpha-bungarotoxin (Bungarus multicinctus) (P60615 whole entry, looked up): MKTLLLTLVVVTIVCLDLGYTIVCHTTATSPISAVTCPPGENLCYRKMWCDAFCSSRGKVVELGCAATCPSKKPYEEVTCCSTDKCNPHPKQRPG
In a further experiment the target is Albumin (Bos taurus) (UniProt P02769). The experiment can be described thus: compounds binding labelled BSA control protein – biochemical, small-molecule microarray, Alexa647 label, 635/667 nm fluorescence, artefact control for SMM control protein annotation, profiling panel (AID 1118).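 Note: score merges 667 nm emission intensity and signal-to-noise per printed compound spot.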 To be noted: BSA-A647 binding, fluorescence 635 nm, higher = more signal.
Sequence of Albumin (Bos taurus) (P02769 whole entry, looked up): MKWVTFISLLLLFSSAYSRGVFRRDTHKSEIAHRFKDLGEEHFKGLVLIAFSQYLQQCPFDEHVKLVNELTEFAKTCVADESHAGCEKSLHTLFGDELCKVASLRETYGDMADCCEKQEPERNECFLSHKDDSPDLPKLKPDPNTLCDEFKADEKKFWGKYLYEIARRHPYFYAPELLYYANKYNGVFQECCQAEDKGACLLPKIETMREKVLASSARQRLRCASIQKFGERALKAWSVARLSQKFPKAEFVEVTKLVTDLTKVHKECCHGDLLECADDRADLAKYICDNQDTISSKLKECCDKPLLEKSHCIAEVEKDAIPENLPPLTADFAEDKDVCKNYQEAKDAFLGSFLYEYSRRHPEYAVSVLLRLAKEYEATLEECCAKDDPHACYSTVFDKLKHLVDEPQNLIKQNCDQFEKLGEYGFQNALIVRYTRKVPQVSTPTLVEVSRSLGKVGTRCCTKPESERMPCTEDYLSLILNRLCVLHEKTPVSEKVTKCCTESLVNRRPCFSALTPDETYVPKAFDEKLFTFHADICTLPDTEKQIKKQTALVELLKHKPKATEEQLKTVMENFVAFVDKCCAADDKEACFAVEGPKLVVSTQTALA
Experiment [11] in a line: probe aXIP binding to arrayed compounds – biochemical, NeuroSMM set, 635/667 nm fluorescence, primary screen (AID 1119).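 Note: probe is the protein aXip251-270 applied at 1 µg/mL to compound-printed slides; binding of probe to printed compounds measured as 667 nm fluorescence plus signal to noise.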 To be noted: small-molecule microarray, higher = more signal, called active from +8 up or from −8 down.
The nature of experiment [12]: probe aNOTCH3 binding on compound microarray – biochemical, small-molecule microarray, 635/667 nm fluorescence, primary screen (AID 1120).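 Note: probe is a biotin-tagged antibody raised against NOTCH3 rather than NOTCH3 protein; score merges spot fluorescence near 667 nm with spot signal to noise.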 The note with it: higher = more signal.
The nature of experiment [13]: probe aNOTCH2 binding on compound microarray – biochemical, small-molecule microarray, 635/667 nm fluorescence, primary screen (AID 1121).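 Note: score merges feature fluorescence read at 667 nm with its signal to noise.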 To be noted: higher = more signal.
Experiment [14] concerns the target Carbonic anhydrase 2 (Homo sapiens) (UniProt P00918). The experiment can be described thus: compounds binding carbonic anhydrase 2 – biochemical, small-molecule microarray, Alexa647-labelled CAII, profiling panel (AID 1122). To be noted: CAII-A647 binding fluorescence, higher = more signal.
Experiment [15] is described as follows: COS7 lysate on small-molecule microarray, probe aHis, 635 nm (AID 1123).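 Note: z-score combines 667nm fluorescence intensity with signal-to-noise per printed compound spot.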 The note with it: COS7 cell lysate, fluorescence, higher = more signal.
A short description of experiment [16]: probe aLAP1 signal on lysate-treated microarray – cell lysate, small-molecule microarray, COS7 lysate, primary screen (AID 1124).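 Note: lysate comes from COS7 cells expressing LAP1 and is applied at 0.3 µg/mL; score merges spot fluorescence near 667 nm with signal-to-noise over triplicate slides.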 The note with it: probe aLAP1, fluorescence, higher = more signal.
The next experiment relates to Sam68 (KHDRBS1). The experiment can be described thus: compounds binding KHDRBS1 protein – biochemical, small-molecule microarray, 635 nm fluorescence, primary screen (AID 1125).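 Note: score merges 667 nm channel intensity with signal to noise over triplicate slides.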 The note with it: higher = more signal.
The test system of experiment [17] is Chordin-like protein 2 (CHRDL2). Briefly: compounds binding chordin-like 2 – biochemical, small-molecule microarray, 635 nm fluorescence, primary screen (AID 1126).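 Note: printed compound slides probed with Chrdl2 protein at 4 µg/mL for 1 h at 4 C; score merges 667 nm emission intensity with signal to noise over three replicate slides.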 To be noted: fluorescence 635 nm, higher = more signal.
Experiment [18] addresses Concanavalin-A (Canavalia ensiformis) (UniProt P02866). Briefly: compounds binding concanavalin A lectin – biochemical, small-molecule microarray, Alexa647 label, 635 nm, artefact control for SMM control protein annotation, primary screen (AID 1127).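 Note: z combines 667 nm emission intensity with signal-to-noise across three replicate slides.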 To be noted: ConA-A647 binding fluorescence, higher = more signal.

Calls of active or inactive are those of the source.

Sequence of Concanavalin-A (Canavalia ensiformis) (P02866 whole entry, looked up): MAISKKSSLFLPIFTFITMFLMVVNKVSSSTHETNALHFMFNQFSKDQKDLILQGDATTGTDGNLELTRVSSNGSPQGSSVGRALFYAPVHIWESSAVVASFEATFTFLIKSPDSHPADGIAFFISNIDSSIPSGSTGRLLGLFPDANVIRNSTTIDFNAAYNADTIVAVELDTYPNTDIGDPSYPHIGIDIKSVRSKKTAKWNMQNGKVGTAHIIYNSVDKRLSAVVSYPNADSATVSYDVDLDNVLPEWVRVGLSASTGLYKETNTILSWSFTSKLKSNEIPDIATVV
Sequence of Torsin-1A-interacting protein 1 (Homo sapiens) (Q5JTV8 whole entry, looked up): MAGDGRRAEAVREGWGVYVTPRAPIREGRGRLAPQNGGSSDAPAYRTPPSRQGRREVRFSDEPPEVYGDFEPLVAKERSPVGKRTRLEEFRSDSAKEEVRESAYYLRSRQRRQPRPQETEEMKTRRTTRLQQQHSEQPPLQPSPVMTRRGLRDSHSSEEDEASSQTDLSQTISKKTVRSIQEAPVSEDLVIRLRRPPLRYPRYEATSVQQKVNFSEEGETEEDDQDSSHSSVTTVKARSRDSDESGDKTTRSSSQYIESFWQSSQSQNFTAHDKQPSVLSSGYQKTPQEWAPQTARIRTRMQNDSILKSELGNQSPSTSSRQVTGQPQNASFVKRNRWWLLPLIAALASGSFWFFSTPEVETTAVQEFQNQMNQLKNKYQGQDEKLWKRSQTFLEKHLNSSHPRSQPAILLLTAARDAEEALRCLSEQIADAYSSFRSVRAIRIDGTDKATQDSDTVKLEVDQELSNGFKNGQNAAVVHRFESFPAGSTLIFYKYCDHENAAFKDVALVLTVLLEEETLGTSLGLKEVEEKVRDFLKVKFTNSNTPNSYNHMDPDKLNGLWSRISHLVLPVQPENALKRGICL

As to `COCCCNC(=O)[C@]1(Cc2ccccc2N=[N+]=[N-])N=C(c2ccc(OCCCO)cc2)O[C@@H]1c1ccccc1N=[N+]=[N-]`, the composite z-score is 1.43 in [1]; -0.282 in experiment [3]; 1.72 in experiment [4]; 0.785 in [5]; 0.14 in experiment [6]; 0.0556 in experiment [7]. For the same molecule, the composite z-score was -0.312 in [8]; -0.0819 in [9]; 0.955 in [10]; 0.99 with Albumin (Bos taurus); 0.0348 in [12]; -0.0372 in experiment [13]. Moreover, the composite z-score in experiment [14] was 0.666; in [15] it was 2.33; in experiment [16], -0.0886; in the experiment on Sam68 (KHDRBS1), 1.3; in [17] it was -0.502; in experiment [18], 1.09. In addition, in [2], the z-score is -3.31. In [11], the composite Z-score was 0.0401 (inactive).

As for `CC=CC(O)C1C=CC2C(=O)N(c3ccccc3)C(=O)C2N1Nc1ccccc1` (stereo not given), the composite z-score in experiment [1] came to 1.19; in experiment [3] it was 0.215; in experiment [4] it was 0.667; in experiment [5] it was 0.362; in experiment [6] it was 0.136; in [7] it was 0.304. In addition, the composite z-score is 1.16 in experiment [8]; 1.1 in experiment [9]; 1.89 in [10]; 0.867 with Albumin (Bos taurus); 0.291 in experiment [12]; 0.121 in experiment [13]. Also, the composite z-score was 0.681 in experiment [14]; 2.57 in [15]; 0.243 in experiment [16]; 1.29 in the experiment with Sam68 (KHDRBS1); 0.25 in experiment [17]; 1.19 in experiment [18]. For the same molecule, the z-score in experiment [2] is 0.527. Also, the composite Z-score in experiment [11] was 0.454 (inactive).

Consider `COc1ccc([Si](C)(C)[C@@H]2[C@@H](CCO)O[C@]3(C(=O)N(Cc4cccc(N5C(=O)c6cccc7cccc5c67)c4)c4ccccc43)[C@H]2C)cc1`, for which the composite z-score in experiment [1] is 1.21; in experiment [3], -0.385; in [4], 0.831; in experiment [5], 0.978; in experiment [6], -0.0758; in experiment [7] it was 0.0815. Further, the composite z-score in experiment [8] was 0.0601; in [9], 0.0561; in [10], 0.578; with Albumin (Bos taurus), 0.219; in experiment [12], -0.0947; in experiment [13], -0.101. Also, the composite z-score is 0.428 in experiment [14]; 1.17 in experiment [15]; -0.179 in [16]; 0.262 in the experiment with Sam68 (KHDRBS1); -0.512 in [17]; 0.48 in [18]. The z-score in experiment [2] is -4.47. For the same molecule, the composite Z-score in experiment [11] is -0.139 (inactive).

Consider `CN(C)C(=O)[C@]1(CCC(=O)OC(C)(C)C)N=C(c2ccc(OCCCO)cc2)O[C@@H]1c1ccccc1`, for which the composite z-score in [1] is 1.17; in experiment [3] it was 0.119; in [4], 0.989; in experiment [5] it was 0.744; in [6], 0.14; in experiment [7], 0.0793. Moreover, the composite z-score is 0.289 in experiment [8]; 2.76 in [9]; 0.654 in [10]; 0.383 with Albumin (Bos taurus); 0.116 in experiment [12]; -0.0308 in [13]. Moreover, the composite z-score is 0.469 in experiment [14]; 3.06 in experiment [15]; 0.264 in experiment [16]; 0.374 with Sam68 (KHDRBS1); -0.792 in [17]; 0.34 in experiment [18]. The molecule also had a z-score in experiment [2] of 0.381. Besides, the composite Z-score in [11] is 0.666 (inactive).

For the molecule `COC(=O)c1c(CC[C@@H](CO)NC(=O)N[C@H](Cn2cc(-c3ccccc3C)nn2)C(C)C)oc(C(C)=O)c1C(=O)OC`, the composite z-score in [1] is -0.794; in [3], -0.645; in experiment [4] it was -0.0696; in experiment [5], -0.637; in experiment [6] it was -0.169; in experiment [7], -0.0553. The composite z-score was 0.0099 in [8]; 0.441 in [9]; 0.879 in [10]; 0.119 with Albumin (Bos taurus); -0.0731 in experiment [12]; -0.075 in experiment [13]. For the same molecule, the composite z-score was 0.0708 in [14]; -0.363 in [15]; -0.108 in experiment [16]; -1.08 with Sam68 (KHDRBS1); -0.767 in experiment [17]; 0.43 in experiment [18]. The z-score in [2] was -0.515. The composite Z-score in [11] is -0.115 (inactive).
